{"source": "PubChem BioAssay AID2384", "about": "(Southern Research Specialized Biocontainment Screening …, 2010)", "note": "The campaign covered roughly 2,300 compounds. About 1,100 (48%) were called active. The set was probably picked from earlier hits. Some of the results follow. Entries with a potency or affinity are not part of this list. A number with no mark means an inactive call. The rule behind the calls is not given here.", "data": [{"assay": "S. typhi counter-screen signal inhibition – fluorescence, 4 h, counter-screen for PhoP regulon inhibitor project, dose response (AID 2384)", "conditions": "S. typhi GFP reporter counter-screen; series mostly up to 150 µM", "values": [{"smiles": "COc1ccc(Cn2nnnc2C(c2cc3ccc(OC)cc3[nH]c2=O)N2CCC(C)CC2)cc1", "note": "(centres undefined)", "inhibition": "inactive"}, {"smiles": "CCCCCNC(=O)c1cn(CC)c2cc(N3CCN(C)CC3)c(F)cc2c1=O", "inhibition": "inactive"}, {"smiles": "O=C(CCC(=O)Nc1nnc(C2CCCCC2)s1)NCC1CCCO1", "note": "(centres undefined)", "inhibition": "inactive"}, {"smiles": "COc1ccc(OC)c(S(=O)(=O)N2CCC(C(=O)NCc3ccccc3OC)CC2)c1", "inhibition": "inactive"}, {"smiles": "COC(=O)C1=C(C(=O)OC)SC(=C2C(=S)C(C)(C)N(C(=O)C3CC3)c3ccccc32)S1", "inhibition": "inactive"}, {"smiles": "COc1cc(/C=N/N(C)S(=O)(=O)c2ccc(C)cc2)cc([N+](=O)[O-])c1O", "inhibition": "inactive"}, {"smiles": "COc1cccc(/C=N/NC(=O)CNC(=O)COc2cccc(C)c2)c1O", "inhibition": "inactive"}, {"smiles": "Nc1ccc(C(O)(C(F)(F)F)C(F)(F)F)cc1", "inhibition": "inactive"}, {"smiles": "Cc1nnc(SCc2cnc(-c3ccc(C(C)C)cc3)s2)n1C", "inhibition": "inactive"}, {"smiles": "COC(=O)c1ccc(Cn2c(O)c(N=NC(N)=S)c3ccccc32)o1", "inhibition": "inactive"}, {"smiles": "CC1CCCCN1S(=O)(=O)c1ccc(S(=O)(=O)NCCc2ccncc2)cc1", "note": "(centres undefined)", "inhibition": "inactive"}, {"smiles": "NC(=O)c1ccsc1NC(=O)c1ccc2c(c1)CCCC2", "inhibition": "inactive"}, {"smiles": "COc1ccc(/C=N/NC(=O)c2cccnc2)c(C(=O)O)c1OC", "inhibition": "inactive"}, {"smiles": "N#C/C(=C\\c1ccc(O)c(O)c1)C(=O)c1ccc(O)c(O)c1", "inhibition": "inactive"}, {"smiles": "COc1cc(/C=C(/C#N)C(=O)Nc2ccccc2)c(Br)cc1OCc1ccc(C(=O)O)cc1", "inhibition": "inactive"}, {"smiles": "COc1ccc(OC)c(C(=O)c2ccc(C(=O)O)cc2)c1", "inhibition": "inactive"}, {"smiles": "CC(Oc1ccc(/C=N/NC(=O)Cc2cccc3ccccc23)cc1)C(=O)O", "note": "(centres undefined)", "inhibition": "inactive"}, {"smiles": "COc1ccc(/C=N/NC2=NCCCCC2)c(OC)c1", "inhibition": "15.8% [at 9.38 µM]"}, {"smiles": "COc1ccc2nc(C)cc(Nc3ccc(N4CCOCC4)cc3)c2c1", "inhibition": "inactive"}, {"smiles": "COc1ccc(CNC(=O)C(c2cccs2)N(C(=O)c2csnn2)C2CC2)cc1", "note": "(centres undefined)", "inhibition": "inactive"}, {"smiles": "COC(=O)c1ccc(NC(=O)c2ccccc2N(C)S(=O)(=O)c2ccccc2)cc1", "inhibition": "inactive"}, {"smiles": "Cc1ccc(N/N=C/c2ccncc2)cc1", "inhibition": "inactive"}, {"smiles": "Cc1ccc(-c2ccccc2NC(=O)CS(=O)CC(=O)Nc2ccc(C)c(Cl)c2)o1", "note": "(centres undefined)", "inhibition": "inactive"}, {"smiles": "COc1ccc(-n2c3c(cc(C(=O)Nc4cccc(C)n4)c2=O)C(=O)CC(C)(C)C3)cc1", "inhibition": "inactive"}, {"smiles": "CNc1nc(SC)n(C)c(=O)c1N=O", "inhibition": "inactive"}, {"smiles": "CCOC(=O)c1cc(-c2ccc(F)cc2)n(CCC(=O)NC2CCN(Cc3ccccc3)CC2)c1C", "inhibition": "inactive"}, {"smiles": "O=C(CCCCCn1c(=S)[nH]c2ccc(N3CCOCC3)cc2c1=O)NC1CCN(Cc2ccccc2)CC1", "inhibition": "inactive"}, {"smiles": "Cc1ccc(NC(=S)Nc2ccc(S(=O)(=O)Nc3ncccn3)cc2)cc1Cl", "inhibition": "inactive"}, {"smiles": "Cc1ccc(CCNC(=O)C2CCN(S(=O)(=O)N3CCCC3)CC2)cc1", "inhibition": "inactive"}, {"smiles": "CC1CCN(c2nc3ccc(C(=O)NCCCN4CCCCC4)cc3s2)CC1", "inhibition": "inactive"}, {"smiles": "Cc1c(C)n(C)c2ccc(C(=O)NCCCN3CCCC3)cc12", "inhibition": "inactive"}, {"smiles": "COCC1CCCN(Cc2cn[nH]c2-c2cc3ccccc3o2)C1", "note": "(centres undefined)", "inhibition": "inactive"}, {"smiles": "O=C(c1ccc2c3c(cccc13)CC2)C1CCCN(Cc2ncc[nH]2)C1", "note": "(centres undefined)", "inhibition": "inactive"}, {"smiles": "O=c1cc(-c2ccc(Cl)cc2)[nH][nH]1", "inhibition": "inactive"}, {"smiles": "COc1ccc2c(c1)c1nc(SCC(C)C)n(CCO)c(=O)c1n2C", "inhibition": "inactive"}, {"smiles": "O=C(CN(C(=O)CNS(=O)(=O)c1ccccc1)C1CCCC1)NCc1ccco1", "inhibition": "inactive"}, {"smiles": "CCn1c(CNC(=O)c2ccc(OC)cc2)nnc1SC", "inhibition": "inactive"}, {"smiles": "COc1ccc(C(=O)CSc2nnc(-c3cnccn3)n2Cc2ccco2)cc1", "inhibition": "inactive"}, {"smiles": "CN(C)S(=O)(=O)c1cccc(NC(=O)c2cnccn2)c1", "inhibition": "inactive"}, {"smiles": "CC(=O)Nc1ccccc1-c1nc2ccc(C(=O)N3CCN(c4cc(C)ccc4C)CC3)cc2[nH]c1=O", "inhibition": "inactive"}, {"smiles": "COc1cccc(/C=N/NC(=O)CSCC(=O)Nc2ccccc2)c1O", "inhibition": "inactive"}, {"smiles": "COc1cccc(/C=N/NC(=O)CO/N=C(\\C)c2cccs2)c1OC", "inhibition": "inactive"}, {"smiles": "Cn1cc(C(=O)N/N=C/C(Br)=C/c2ccccc2)ccc1=O", "inhibition": "inactive"}, {"smiles": "C/C(=N\\NC(=O)c1c(Br)c(C)nn1C)c1ccc(NC(=O)c2ccoc2C)cc1", "inhibition": "inactive"}, {"smiles": "COc1cccc(/C=N/NC(=O)C(=O)N2CCCC2)c1O", "inhibition": "inactive"}, {"smiles": "O=C(Nc1ccc2[nH]c(=S)sc2c1)Nc1ccccc1F", "inhibition": "inactive"}, {"smiles": "CC1=C([N+](=O)[O-])C(c2cccc(Br)c2)C2=C(N1)c1ccccc1C2=O", "note": "(centres undefined)", "inhibition": "inactive"}, {"smiles": "Cn1nnnc1SCc1nnc(-c2ccccc2Br)o1", "inhibition": "inactive"}, {"smiles": "Cc1c(C)c2ccc(OC(C)C(=O)N[C@@H](Cc3c[nH]c4ccccc34)C(=O)O)c(C)c2oc1=O", "note": "(some centres undefined)", "inhibition": "inactive"}, {"smiles": "COc1ccc(-c2nnn(-c3ccc(Cl)cc3Cl)c2N)cc1", "inhibition": "inactive"}, {"smiles": "CC(=O)Oc1ccc(C(=O)Nc2ccc3c(c2)C(=O)N(CCC(=O)O)C3=O)cc1", "inhibition": "inactive"}, {"smiles": "Cc1ccccc1-n1ncc2c([N+](=O)[O-])cc([N+](=O)[O-])cc21", "inhibition": "inactive"}, {"smiles": "COc1cc(NS(=O)(=O)c2ccc(NC(=S)Nc3ccccc3)cc2)nc(OC)n1", "inhibition": "inactive"}, {"smiles": "Cc1ccc(-n2[nH]c(C)c(C=NCc3ccncc3)c2=O)cc1", "inhibition": "inactive"}, {"smiles": "Cc1[nH]n(-c2ccccc2)c(=O)c1C(c1cccc([N+](=O)[O-])c1O)c1c(C)[nH]n(-c2ccccc2)c1=O", "inhibition": "inactive"}, {"smiles": "COc1ccc(CCNC(=O)CSc2ccc(-c3ccncc3)nn2)cc1", "inhibition": "inactive"}, {"smiles": "O=C(Nc1ccc2c(c1)OCCO2)C(=S)NCc1ccccc1", "inhibition": "inactive"}, {"smiles": "O=C(CCN1CCC(c2ccccc2)C1)c1ccc2c(c1)OCCO2", "note": "(centres undefined)", "inhibition": "inactive"}, {"smiles": "Cc1ccc(N(C(=O)c2sc(C)nc2C)C(C(=O)NCc2ccco2)c2ccccc2)cc1", "note": "(centres undefined)", "inhibition": "inactive"}, {"smiles": "COc1ccc(C2=NN3C(=O)c4c(ccc(OC)c4OC)C3C2)cc1", "note": "(centres undefined)", "inhibition": "inactive"}, {"smiles": "O=[N+]([O-])c1cccnc1S(=O)(=O)c1ccccc1", "inhibition": "inactive"}, {"smiles": "O=c1ccnc(Sc2ncccc2[N+](=O)[O-])[nH]1", "inhibition": "inactive"}, {"smiles": "CC(=O)NS(=O)(=O)c1ccc(Nc2ccc([N+](=O)[O-])c3nonc23)cc1", "inhibition": "inactive"}, {"smiles": "COc1ccc(CCN(C(=O)C(F)(F)F)C(C(=O)NC2CCCC2)c2cccs2)cc1", "note": "(centres undefined)", "inhibition": "inactive"}, {"smiles": "CCCCNC(=O)NS(=O)(=O)c1ccc(C(=O)OC)o1", "inhibition": "inactive"}, {"smiles": "CC(C)OC(=O)c1cccc(C(=O)Oc2ccc(Br)cc2)n1", "inhibition": "inactive"}, {"smiles": "Nc1ccc(S(=O)(=O)Nc2ccc(Cl)nn2)cc1", "inhibition": "inactive"}, {"smiles": "CN1CCN(c2ccc(C(=O)c3cn(-c4ccc(F)c(Cl)c4)nn3)cc2)CC1", "inhibition": "inactive"}, {"smiles": "CN1CCN(C2=Cc3cc(Cl)ccc3Sc3cc(F)ccc32)CC1", "inhibition": "inactive"}, {"smiles": "CCc1nnc(NS(=O)(=O)c2ccc(N=Cc3c(C)[nH]n(-c4ccc(C)cc4)c3=O)cc2)s1", "inhibition": "inactive"}, {"smiles": "COC(=O)C1=C(C)N(C2CCCC2)C(=O)C1(NC(C)=O)C(F)(F)F", "note": "(centres undefined)", "inhibition": "inactive"}, {"smiles": "O=C(CN(Cc1ccco1)C(=O)CNS(=O)(=O)c1ccc(Cl)cc1)NCc1ccc(F)cc1", "inhibition": "inactive"}, {"smiles": "CN(C)CCN1C(=O)C(O)=C(C(=O)c2cc3ccccc3o2)C1c1ccccn1", "note": "(centres undefined)", "inhibition": "inactive"}, {"smiles": "CC(=O)c1ccc(OC(=O)c2cc3ccccc3oc2=O)cc1", "inhibition": "inactive"}, {"smiles": "O=C(O)c1ccc(S(=O)(=O)NC2CC2)cc1", "inhibition": "inactive"}, {"smiles": "CCCCOc1ccc(-c2nnn(CC(=O)Nc3ncc(CC(=O)OCC)s3)n2)cc1", "inhibition": "inactive"}, {"smiles": "Cc1cccc(OCc2nnc(SCC(=O)N3CCCC3)n2C)c1", "inhibition": "inactive"}, {"smiles": "Cc1ccc(OCCCCn2c(CO)nc3ccccc32)cc1", "inhibition": "inactive"}, {"smiles": "Cc1ccc2nc(/C(C#N)=C\\c3ccc(N4CCCCC4)c([N+](=O)[O-])c3)[nH]c2c1", "inhibition": "17.9% [at 9.38 µM]"}, {"smiles": "CCCCc1cc(=O)oc2cc(C)cc(OCC(=O)NCC3CCC(C(=O)O)CC3)c12", "note": "(centres undefined)", "inhibition": "inactive"}, {"smiles": "O=C1c2ccc3c4c(ccc(c24)C(=O)N1c1cccc(O)c1)C(=O)N(c1cccc(O)c1)C3=O", "inhibition": "inactive"}, {"smiles": "Cc1c(C(=O)O)sc(=S)n1-c1ccc(Cl)cc1", "inhibition": "inactive"}, {"smiles": "Cc1cccc(N2C(=O)CS/C2=N\\NC(=O)c2ccc(Br)cc2)c1C", "inhibition": "inactive"}, {"smiles": "Cc1ccc(/C=C2\\SC(=S)N(c3cccnc3)C2=O)o1", "inhibition": "inactive"}, {"smiles": "CC(=O)NCc1ccc(C(=O)CSc2nnc(-c3ccncc3)n2Cc2ccccc2)o1", "inhibition": "inactive"}, {"smiles": "COc1ccc(S(=O)(=O)N[C@H](C(=O)N2CC[C@@]3(O)CCCC[C@H]3C2)c2ccccc2)cc1", "inhibition": "inactive"}, {"smiles": "COc1ccc(OC)c(S(=O)(=O)N2CCC(C(=O)NCCc3ccc(OC)c(OC)c3)CC2)c1", "inhibition": "inactive"}, {"smiles": "COc1ccc(OC)c(NC(=O)CCNS(=O)(=O)c2ccc3c(c2)c(=O)n(C)c(=O)n3C)c1", "inhibition": "inactive"}, {"smiles": "O=C(CCCOc1ccc(Cl)cc1Cl)NNC(=O)C1CCC1", "inhibition": "inactive"}, {"smiles": "Clc1ccc(OCc2nn3c(C4CCCCC4)nnc3s2)c(Cl)c1", "inhibition": "inactive"}, {"smiles": "CC(C)OC(=O)Cn1c(=O)sc2ccccc21", "inhibition": "inactive"}, {"smiles": "CC/C(=N\\Nc1ccnc2cc(Cl)ccc12)c1ccc(O)cc1", "inhibition": "inactive"}, {"smiles": "Cc1ccc(NC(=O)Cc2ccc(F)cc2)cc1", "inhibition": "inactive"}, {"smiles": "Cc1ccc(NC(=O)CS(=O)CC(=O)Nc2ccccc2-c2ccc(C)o2)cc1", "note": "(centres undefined)", "inhibition": "inactive"}, {"smiles": "CC1CCN(CC(CS(=O)(=O)c2ccc([N+](=O)[O-])cc2)N2CCC(C)CC2)CC1", "note": "(centres undefined)", "inhibition": "inactive"}, {"smiles": "CC1CC(C)CN(S(=O)(=O)c2cccc3cccnc23)C1", "note": "(centres undefined)", "inhibition": "inactive"}, {"smiles": "C=CCN(c1ccccc1)S(=O)(=O)c1cccc2cccnc12", "inhibition": "inactive"}, {"smiles": "Cc1cc(C(=O)OCC(=O)Nc2cccc(S(=O)(=O)N3CCOCC3)c2)c(C)o1", "inhibition": "inactive"}, {"smiles": "Cc1nc(N=Nc2ccc(O)cc2)n[nH]1", "inhibition": "inactive"}, {"smiles": "Cc1cccc(-n2ccnc2CN2CCN(C3CCCC3)C(CCO)C2)c1", "note": "(centres undefined)", "inhibition": "inactive"}, {"smiles": "O=C1c2[nH]nc(-c3ccccc3O)c2C(c2ccc(F)cc2)N1CC1CCCO1", "note": "(centres undefined)", "inhibition": "inactive"}, {"smiles": "COc1ccccc1-c1cc2nc(C)c(CCC(=O)NC(C)CCc3ccco3)c(C)n2n1", "note": "(centres undefined)", "inhibition": "inactive"}, {"smiles": "O=C(/C=C/c1ccc(Cl)cc1)NCCCn1ccnc1", "inhibition": "inactive"}, {"smiles": "O=C(NCCCn1ccnc1)c1cc2c(ccc3ccccc32)o1", "inhibition": "inactive"}]}]}
